# Measurements published in PubChem BioAssay (NCATS).
# Values without a mark were called inactive. The source made the active and inactive calls. The call rests on the fitted dose curve; in most records, active means well fitted inhibition curve with a large enough effect; inconclusive means small, poorly fitted or top-dose-only effect; inactive means no such curve, though single readings can be large or run the other way.
# Molecular target: Single-stranded DNA cytosine deaminase (Homo sapiens) (UniProt Q9GZX7)
# Sequence (Q9GZX7 whole entry, looked up): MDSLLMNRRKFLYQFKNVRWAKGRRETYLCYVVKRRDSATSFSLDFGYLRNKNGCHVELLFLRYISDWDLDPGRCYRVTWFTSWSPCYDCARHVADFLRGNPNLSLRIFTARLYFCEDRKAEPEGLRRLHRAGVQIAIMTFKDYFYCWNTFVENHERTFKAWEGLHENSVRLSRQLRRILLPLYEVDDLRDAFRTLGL
# Experiment: Validation qHTS assay for inhibitors of Activation Induced Cytidine Deaminase (AID): AID signal (AID 1347429)
# Details: Recombinant AID, FRET ssDNA deamination with UDG, fluorescence; series mostly up to 115 µM; activity change, negative = inhibition: at the top concentration
# Procedure, shortened: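 AID and UDG were combined and compounds added at final up to 114 uM, then DJC20/DJC23 FRET substrate was added for 4 hr at room temperature. NaOH was then added for 30 min before fluorescence was read at 540/590 nm.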
# On the % scale 0 is the no-effect control and ±100 the full control effect; potency means the concentration at half of the fitted maximal effect.
SMILES,Potency,"activity change, negative = inhibition [%]"
CC(=O)O[C@H]1C[C@@H]2CC[C@@H]3[C@H](CC[C@@]4(C)[C@H]3C[C@H]([N+]3(C)CCCCC3)[C@@H]4OC(C)=O)[C@@]2(C)C[C@@H]1[N+]1(C)CCCCC1,7.94 µM (active),
CNCCC(Oc1ccccc1C)c1ccccc1 (stereo not drawn),,17.8
C1CCc2nnnn2CC1,,9.96
CCCC1O[C@@H]2C[C@H]3[C@@H]4CCC5=CC(=O)C=C[C@]5(C)[C@H]4[C@@H](O)C[C@]3(C)[C@]2(C(=O)CO)O1 (stereo partly drawn),,11.4
C[C@]12CC[C@@H]3c4ccc(O)cc4CC[C@H]3[C@@H]1CC[C@@H]2O,,5.6
N[C@@H](Cc1cnc[nH]1)C(=O)O,,21.1
CC(C)COC(=O)OCN1C(=O)CN(CCN2CC(=O)N(COC(=O)OCC(C)C)C(=O)C2)CC1=O,,11.5
CC[C@H](C)C(=O)O[C@H]1CCC=C2C=C[C@H](C)[C@H](CC[C@@H]3C[C@@H](O)CC(=O)O3)[C@H]21,,10.5
N[C@H](CO)C(=O)O,,21.1
CNCCC=C1c2ccccc2CCc2ccccc21,,1.2
CC(C)C[C@H]1C(=O)N2CCC[C@H]2[C@]2(O)O[C@](NC(=O)[C@@H]3C=C4c5cccc6[nH]c(Br)c(c56)C[C@H]4N(C)C3)(C(C)C)C(=O)N12,,85.4
CCCn1c(=O)[nH]c(=O)c2[nH]cnc21,,22.9
O=C(O)c1cc2cc(Cc3cccnc3)ccc2o1,,15.7
C[N+]1(CCCCC[N+]2(C)CCCC2)CCCC1,,27.8
CN1C2CCC1CC(OC(=O)c1c[nH]c3ccccc13)C2 (stereo not drawn),,7.48
CC(CCc1ccccc1)NCC(O)c1ccc(O)c(C(N)=O)c1 (stereo not drawn),,25.6
C[C@@H]1C(=O)NC2=Nc3cccc(Cl)c3CN21,,18.9
COC(=O)[C@H]1[C@H]2C[C@H]3c4[nH]c5ccccc5c4CCN3C[C@H]2CC[C@@H]1O,,53.8
CCC(NC(C)C)C(O)c1ccc(O)c(O)c1 (stereo not drawn),,4.44
CC1(C)CCC(NC(=O)[C@@H](N)CCC(=O)O)CC1,,20.8
O=C1CCC(c2ccc(-n3ccnc3)cc2)=NN1,,5.13
Nc1cc(Cl)c(NC2=NCCN2)c(Cl)c1,,12.2
COc1cc2c(cc1O)CC[C@@H]1[C@@H]2CC[C@]2(C)[C@@H](O)CC[C@@H]12,,17.8
